A selection: hits, their analogues and other compounds. The true share with any hit is near 2.8%.
TGFb inhibitor: qHTS for Inhibitors of TGF-b; HepG2 CAGA-GFP TGF-b/SMAD3 reporter, GFP fluorescence, 18 h; TGF-beta stimulated, 500 pg/mL final; Potency, µM (highest dose often 46.1 µM), without a hit: top-dose activity, negative = inhibition, hits mostly inhibitors; hit rate 1.2% among 410,000; AID 588855, 2011; also: % is scaled to controls: 0 for no effect and ±100 for the full control effect; nearly all actives have a fitted effect of over 65% in size
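HEPG2 CAGA-GFP reporter cells (1000/well, DMEM with 1% FBS) received compounds, then recombinant TGF-beta at 500 pg/mL final for 18 hours at 37 degrees C. Per-cell GFP summed per well was normalised to unstimulated and stimulated DMSO controls before curve fitting.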
HttQ103 aggreg: qHTS Multiplex Assay to Identify Dual Action Probes in a Cell Model of Huntington: Aggregate Formation (GFP) | PC12 HttQ103-GFP aggregates, Acumen cytometry, 40 h | Potency, µM (doses to about 46.1 µM), without a hit: at the highest dose activity change, negative = inhibition, actives largely listed as inhibitors | hit rate 1.1% among 220,000 | AID 1688, 2009; also: % is scaled to controls: 0 for no effect and ±100 for the full control effect; nearly all actives have a fitted effect of over 60% in size
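PC12 cells stably carrying ecdysone-inducible HTT exon 1 Q103–GFP were induced with tebufenozide (100 nM final) and treated with library compounds in titration. GFP aggregates in lysates were counted by laser scanning cytometry.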
HTT cytoprotect: qHTS Multiplex Assay to Identify Dual Action Probes in a Cell Model of Huntington: Cytoprotection (ATP) | PC12 HTT-Q103 induced, cytoprotection, ATP luminescence, 40 h | Potency, µM (series often up to 56.4 µM), without a hit: cytoprotection (ATP increase), usual class: activators | hit rate 0.14% among 230,000; also: % of control where 0% means no effect; nearly all actives have a fitted effect of over 45% in size
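ATP quantification (ATPlite) reports survival of PC12 cells in which tebufenozide, 100 nM final, switches on Htt exon 1 with 103 glutamines linked to GFP; compounds are titrated.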
S2 tox: Viability Counterscreen for Primary qHTS for Inhibitors of ATXN expression; Potency, µM (series often up to 56.7 µM), actives largely listed as cytotoxic; S2 cells (HEK-293 line with an ATXN2-luciferase reporter) viability, CellTiter-Fluor protease fluorescence, 24 h; AID 651635, 2014; hit rate 0.49% among 400,000; also: nearly all actives have a fitted effect of over 40% in size
HepG2 viability: qHTS for Inhibitors of TGF-b: Cytotox Counterscreen. hit rate 0.76% among 410,000. HepG2 CAGA-GFP viability, ATP luminescence, 18 h. Potency, µM (titrated, usually from 46.1 µM), for inactives: at the top dose activity change, negative = cytotoxicity, most hits filed as cytotoxic
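HepG2 CAGA-GFP cells (1000/well, DMEM with 1% FBS) received compound, then TGF-beta at 500 pg/mL final, and were incubated 18 hours at 37 degrees C. Viability was read by CellTiter-Glo luminescence. Media-only wells were set as complete cell-killing and DMSO as no toxicity.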
ATXN2 expr inh: Primary qHTS for Inhibitors of ATXN expression. hit rate 0.72% among 360,000. HEK-293 ATXN2-luciferase reporter, luminescence, 24 h. Potency, µM (titrated, usually from 57 µM), for the others: top-dose activity change, negative = inhibition, usual class: inhibitors; also: % is scaled to controls: 0 for no effect and ±100 for the full control effect; nearly all actives have a fitted effect of over 55% in size
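ATXN2-luciferase reporter cells (luciferase flanked by upstream and downstream ATXN2 gene portions) were treated 24 h at 37 °C with compounds at up to 57 uM. SteadyGlo luminescence gave expression; GF-AFC fluorescence gave viability.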
* hit, by the source's call; i = inactive; ? = inconclusive; / = not tested or not shown; ! = not confirmed by another sample; [ ] = remark or other dose. Calls follow the shape of the dose curve; as a rule, active = well fitted curve in the direction sought with a large enough effect; inconclusive = small, poorly fitted or top-dose-only effect, or another doubt; inactive = no such curve, though single readings can be large; an effect the other way counts as inactive or inconclusive. Potency is read from the fitted curve at half-maximal effect.

SMILES	TGFb inhibitor	HttQ103 aggreg	HTT cytoprotect	S2 tox	HepG2 viability	ATXN2 expr inh
CCC(=O)NC[C@H](Cc1ccc(OCCc2nc(-c3ccccc3)oc2C)cc1)NC(C)=CC(=O)c1ccc(C(F)(F)F)cc1	/	/	/	/	/	22µM*
CCc1ccc(-c2cc(C(F)(F)F)n3nc(C(=O)Nc4cnn(Cc5ccc(C)cc5)c4)cc3n2)s1	2%	15%	-93%	?	-22%	11µM*
CN(C)c1ccc(/C=C(\C#N)c2ccccn2)cc1	27%	5%	-86%[10 µM]	i	-62%	11µM*
COc1cc([C@@H]2c3cc4c(cc3C(OC3OC5COC(C)OC5C(O)C3O)C3COC(=O)[C@@H]32)OCO4)cc(OC)c1O (stereo partly drawn)	/	/	-53%[1.9 µM]	/	/	/
Cc1sc(NC(=O)c2ccco2)nc1-c1ccc2c(c1)CC(C)N2C(=O)C1CC1 (stereo not drawn)	?	16µM*	-105%	/	-44%	?
Cc1cccc(-n2cc(CNCCc3nc(C)cc(C)n3)c(-c3cccc(F)c3)n2)c1	11µM*	19%[9.22 µM]	-6%[10 µM]	/	-74%	28µM*
Cc1ccc(NC(=O)c2ccc(-n3nncc3-c3ccccc3)cc2)cc1	-1%	/	/	/	-12%	/
COc1ccc(C)cc1NC(=O)CSc1nc(=O)n(Cc2cccnc2)c2c1CCC2	-23%	/	/	i	-14%	-7%
CCN(CC)S(=O)(=O)c1ccc2c(c1)N(CC(=O)N1CCN(c3cc(Cl)ccc3C)CC1)C(=O)CO2	-12%	/	/	i	-32%	-1%
O=C(Nc1nc(-c2ccc(F)c(F)c2)cs1)Nc1ccc(F)cc1F	-10%	/	/	?	11%	5µM*
O=C(CCC(=O)Nc1ccc(F)cc1)N/N=C/c1ccccc1O	-12%	?	-41%	i	-31%	6%[11.3 µM]
COCCNC(=O)c1cn(C2CCN(C3CCCC3)CC2)nn1	/	/	/	i	/	/
COc1ccc(/C=C/C(=O)c2ccc(O)cc2)cc1COc1ccc(F)cc1	?	2%	-14%	i	16µM*	?
C[C@@H]1O[C@@H](OC[C@@H]2O[C@@H](Oc3c(-c4ccc(O)c(O)c4)oc4cc(O)cc(O)c4c3=O)[C@H](O)[C@H](O)[C@@H]2O)[C@H](O)[C@H](O)[C@@H]1O	/	/	0%	/	/	/
Nc1cccc2nc3ccccc3cc12	?	-12%[9.22 µM]	-64%	/	14%	7.9µM*
CC(C)/C=C1\CC/C(=C\c2cccnc2)C1=O	1%	17%	14%	i	3%	/
COCc1c(C(=O)N2CCN(c3ccccc3)CC2)cnn1-c1nccc(-c2ccco2)n1	/	/	/	i	/	/
CC(=O)NC(c1cccs1)c1cc([N+](=O)[O-])c2cccnc2c1O (stereo not drawn)	?	3.2µM*	-56%[10 µM]	?	-10%	13µM*
C/C=C1\COC(C(=O)NCCN2CCOCC2)(C(F)(F)F)C=C1C=C(C)C (stereo not drawn)	-31%	/	/	/	-12%	/
Cc1oc(CC(C)C)cc1C(=O)NCCCC(=O)O	-8%	?	5.6µM*	/	-40%	3%
Cc1ccc(C)c(N2CCN(C(=O)c3ccccc3Br)CC2)c1	-15%	-2%	0%[10 µM]	i	-39%	3%
CCc1ccc(NC(=O)c2ccc3c(=O)n4c(nc3c2)CCCCC4)cc1	-22%	12%[9.22 µM]	16%[10 µM]	?	-26%	?
c1ccc(-c2ccc(-c3nc(-c4ccccn4)no3)cc2)cc1	-6%	-13%	-118%	i	7.1µM*	?
O=C(CCSc1ccccc1)OCn1nnc2ccccc2c1=O	4µM*	3%	-7%	i	-7%	5%
CCS(=O)(=O)Nc1ccccc1C(N)=O	-12%	4%	1%[10 µM]	i	6%	-22%
SMILES	TGFb inhibitor	HttQ103 aggreg	HTT cytoprotect	S2 tox	HepG2 viability	ATXN2 expr inh
S=C(NCCc1ccccc1)N1CCN(Cc2ccc(Cl)c(Cl)c2)CC1	-3%	?	23%[10 µM]	i	-23%	-33%
Cc1cc(C)c(OCCNC(=O)c2ccccc2Sc2ccccc2C#N)c(C)c1	-25%	-15%	21%[10 µM]	i	-28%	-22%
COc1ccc(/C=N/NC(=O)c2ccn[nH]2)cc1COc1ccc(F)cc1	-25%	12%	-27%	i	-19%	14%
N#Cc1cc(Oc2cccc3cccnc23)c(-n2nnc3ccccc32)cc1C#N	6.3µM*	-7%	-11%	i	-94%	?
O=C1C(Cl)=C(N2CCC(C(=O)O)CC2)C(=O)c2ccccc21	?	10%[9.22 µM]	-4%[10 µM]	i	-75%	25µM*
CCCCCOc1c(Cl)cc(C(=O)N(Cc2ccc(C)o2)C2CCS(=O)(=O)C2)cc1Cl (stereo not drawn)	18µM*	/	/	?	-55%	?
COc1ccc2c(c1)c1ccccc1n2C	14%	13µM*	0%[10 µM]	i	-21%	-3%
Nc1nc2[nH]cc(CCc3ccc(C(=O)NC(CCC(=O)O)C(=O)O)cc3)c2c(=O)[nH]1 (stereo not drawn)	/	-33%	-41%	/	/	/
COc1ccc(S(=O)(=O)Nc2ccc3c(c2)C(=O)N([C@H](C)CO)C[C@H](C)[C@H](CN(C)Cc2ccc(C(=O)O)cc2)O3)cc1	1%	/	/	i	0%	-1%
CN(C)CCNc1cc(N2CCN(C)CC2)ncn1	15%	/	/	/	-23%	/
COc1ccc(S(=O)(=O)CCC(=O)O)cc1	15%	2.2µM*	-28%	i	1%	5%
CCCCCc1c(CC)ncn1CCc1ccccc1OC	/	/	/	16µM*	/	?
Cc1ncc2c(c1CNS(=O)(=O)N(C)C)CCN(C(=O)/C=C/c1cccc(F)c1)C2	/	/	/	i	/	/

Screening results: PubChem, National Center for Advancing Translational Sciences (NCATS)
